system: Plasmodium falciparum; test: GSK_TCMDC: Inhibition of Plasmodium falciparum 3D7 in whole red blood cells, using parasite LDH activity as an index of growth. Test compounds present at 2uM; assay type: functional

SMILES	Inhibition [%]
O=C(Nc1ccc(Cl)cc1)N[C@H]1CCN(CCCCCNC(=O)C2CC2c2ccc(Cl)c(Cl)c2)C1 (some centres not stated)	96
Nc1cccc(CNCc2cccc(-c3cccc(-c4nc5cc(F)ccc5[nH]4)c3)c2)c1.O=C(O)C(F)(F)F	100
CNCc1ccc(CN(C)c2nc(N)c3cc(OC)c(OC)cc3n2)cc1.O=C(O)C(F)(F)F	96
CCc1nc2c(N)nc(N)nc2nc1-c1ccc(OC)cc1	86
N#Cc1cccc(Nc2nccc(NCC(O)c3ccc(C(F)(F)F)cc3)n2)c1 (configuration not stated)	100
O=C(O)C(F)(F)F.O=S(=O)(NCCN1CCCC1)c1ccc(-c2cccc(CNC3Cc4ccccc4C3)c2)s1	98
COc1ccc(-c2ccc(NC(=O)c3ccc(Cl)cc3)cc2)cc1CN1CCCN(C)CC1.O=C(O)C(F)(F)F	93
CC1CN(c2cc(=O)n(Cc3ccc(NC(=O)Nc4ccc(-c5ccccc5)cc4)cc3)cn2)CC(C)N1.O=C(O)C(F)(F)F (configuration not stated)	87
COc1ccc(CN2CCCN(Cc3cccc(NC(=O)c4ccc5ccccc5c4)c3)CC2)cc1.O=C(O)C(F)(F)F	93
O=C(NCc1ccccc1)NC(CCCN1CCC(Oc2cccc(Cl)c2)CC1)c1ccc(Cl)c(Cl)c1 (configuration not stated)	81
CC(C)N1CCN(C(CN2CCN(CCCOc3cccc(F)c3)CC2)c2ccc(F)cc2)CC1.Cl (configuration not stated)	92
Cc1nc(N)nc(N)c1CCCOc1ccccc1Cl	98
COc1cc2nc(Nc3ccc4c(c3)OCCO4)nc(N)c2cc1OC.Cl	100
COc1cc2nccc(Nc3ccc(OCc4ccccc4)cc3)c2cc1OC	100
Cc1cnc2cc3c(cc2c1N1CCN(C)CC1)NCC3	100
CC(=O)Nc1ccc(CN2CCc3ccc(NS(=O)(=O)c4cccc(OCc5ccc(Cl)cc5)c4)cc3CC2)s1	93
Cc1c(-c2cccc(C(C)(C)NC3CCN(Cc4ccccc4)CC3)c2)cnc(N)c1C.Cl	100
CN(C)Cc1ccc(-c2ccc(NC(=O)c3ccc4c(=O)n(Cc5ccoc5)cnc4c3)cc2)cc1	80
O=C(Nc1ccc(Cl)cc1Cl)NC1CCN(CCCCCNC(=O)C2CC2c2ccc(Cl)c(Cl)c2)CC1 (configuration not stated)	100

SMILES	Inhibition [%]
Cl.N=C(N)NN=Cc1cc2ccccc2c2ccccc12	100
CCC(CN1C(=O)C(c2ccccc2)(c2ccccc2)N=C1N)c1ccccc1.O=CO (configuration not stated)	98
Fc1ccc2[nH]c(-c3cccc(-c4cccc(CNCCN5CCNCC5)c4)c3)nc2c1.O=C(O)C(F)(F)F	94
CCCN(CC1CC1)c1ncc(-c2ccccc2CNCc2ccccc2O)cn1	100
O=C(O)C(F)(F)F.O=c1ccc2ccc(F)c3c2n1CC3CN1CCC(NCc2cccc(-c3ccccc3F)c2)CC1 (configuration not stated)	100
CS(=O)(=O)c1ccc2[nH]c(-c3cc(-c4cccc(F)c4)cnc3N)nc2c1.O=C(O)C(F)(F)F	100
CCCN(Cc1nnc(-c2ccco2)o1)C(=O)C1CCCN(C(=O)c2ccc(Cl)cc2)C1 (configuration not stated)	96
CN1CCN(c2cc3c(cc2Cl)CCN3C(=O)Cc2ccc(Cl)c(NC(=O)Nc3cccc(C#N)c3)c2)CC1	99
CC(C)CNCc1ccc(-c2cccc(CN(CCN(C)C)C(=O)CCC3CCCC3)c2)cc1.O=C(O)C(F)(F)F	100
COc1ccc2nccc([C@@H](O)CN3CCC(NC(=O)/C=C/c4cccc(NC(C)=O)c4)CC3)c2c1	90
CCn1c(-c2nonc2N)nc2c(Cl)ncc(O[C@H](CCN)c3ccccc3F)c21.Cl	96
CCN(CC)CCCN1CCN(C(=O)c2cccc(-c3noc(C(F)(F)F)n3)c2)CC1	91
Cc1cccc(Nc2nccc(Nc3cccc(C(=O)NCCN4CCOCC4)c3)n2)c1	91
Cc1cc(O)c(CN(C)Cc2ccc3c(c2)OCO3)cc1C(C)C	98
CCC(Cc1ccccc1)c1cc(O)c(Cc2ccc(-c3ccccc3)cc2)c(=O)o1 (configuration not stated)	89
Cl.Cn1c2ccccc2c2c3ccccc3c(CNC(CO)(CO)CO)cc21	96
CS(=O)(=O)CCNCc1ccc(-c2ccc3c(Nc4ccc(F)cc4Cl)ccnc3c2)o1	100
N=C(N)c1ccc(NC(=O)c2cc(Sc3ccc(O)c(C(=O)Nc4ccc(C(=N)N)cc4)c3)ccc2O)cc1	93

From ChEMBL document CHEMBL1157539, “Thousands of chemical starting points for antimalarial lead identification” (Nature, 2010)
